JMJD2A Tudor inh: qHTS Assay for Inhibitors of JMJD2A-Tudor Domain; Lysine-specific demethylase 4A (Homo sapiens), O75164; AlphaScreen JMJD2A-Tudor / H3K4me3 peptide binding; Potency, µM (top dose mostly 114 µM), hits mostly inhibitors; actives 4.4% (n = 390,000); AID 504339, 2011; note: nearly all actives have a fitted effect of over 50% in size
G9a inh-1: qHTS Assay for Inhibitors of Histone Lysine Methyltransferase G9a; Potency, µM (top dose mostly 102 µM), most hits filed as inhibitors; actives 8.8% (n = 350,000); AID 504332, 2011; G9a H3K9 monomethylation, AlphaScreen, 2 h; Histone-lysine N-methyltransferase EHMT2 (Homo sapiens), Q96KQ7; note: nearly all actives have a fitted effect of over 75% in size
Target sequence (Q96KQ7 913-1193 limits assumed): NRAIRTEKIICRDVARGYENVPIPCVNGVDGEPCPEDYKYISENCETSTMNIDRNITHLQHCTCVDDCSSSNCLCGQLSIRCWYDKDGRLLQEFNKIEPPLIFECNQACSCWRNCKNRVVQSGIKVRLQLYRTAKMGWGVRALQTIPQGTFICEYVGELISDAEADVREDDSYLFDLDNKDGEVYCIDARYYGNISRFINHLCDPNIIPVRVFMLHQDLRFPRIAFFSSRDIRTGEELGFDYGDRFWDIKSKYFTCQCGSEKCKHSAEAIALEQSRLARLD
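Using a bead-based AlphaScreen, monomethylated H3K9 product from 2 h room-temperature reactions (G9a 20 nM, peptide 500 nM, SAM 20 uM) was detected with 0.5 ug/mL rabbit anti-H3K9me1 antibody.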
BAZ2B inh: qHTS Assay for Inhibitors of BAZ2B. Bromodomain adjacent to zinc finger domain protein 2B (Homo sapiens), Q9UIF8. AlphaScreen BAZ2B-H3K14Ac peptide displacement. Potency, µM (titrated, usually from 114 µM), hits mostly inhibitors. actives 4.4% (n = 360,000). AID 504333, 2011; note: nearly all actives have a fitted effect of over 60% in size
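In this displacement format the biotinylated H3(5-23) peptide acetylated at Lys14 serves as ligand at 50 nM, with BAZ2B at 50 nM in PBS pH 7.4 containing 0.01% Tween-20. Donor and acceptor beads are 10 ug/mL final.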
HP1b chromo inh: HTS for Inhibitors of HP1-beta Chromodomain Interactions with Methylated Histone Tails; Chromobox protein homolog 1 (Homo sapiens), P83916; AlphaScreen HP1-beta / biotin-H3K9me3 peptide binding; Potency, µM (doses to about 114 µM), actives largely listed as inhibitors; actives 0.56% (n = 390,000); note: nearly all actives have a fitted effect of over 70% in size
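HP1-beta protein (50 nM final) preincubated 30 min at room temperature with biotinylated H3(1-18)K9me3 peptide (50 nM) in PBS pH 7.4, 0.01% Tween-20, then compound added for 30 min. AlphaScreen streptavidin donor/nickel chelate acceptor beads (10 ug/mL final), 30 min dark, luminescence read.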
GLS inhibitor: qHTS for Inhibitors of Glutaminase (GLS); GLS enzymatic activity, qHTS titration; actives 0.21% (n = 410,000); Potency, µM (highest dose often 45.5 µM), hits mostly inhibitors
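Enzyme dispensed in phosphate buffer (45 mM, pH 8.2, 0.02% Tween-20), compounds pinned in, then 1 mM L-glutamine solution and the glutamate oxidase–HRP–Amplex Red mix added; fluorescence read immediately and again after 30 min at room temperature.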
ME-1 growth: qHTS Assay for Compounds Blocking the Interaction Between CBF-beta and RUNX1 for the Treatment of Acute Myeloid Leukemia: ME-1 cellular proliferation | shares compounds with BAZ2B inh | ME-1 cell proliferation, ATP luminescence, 48 h | Potency, µM (doses to about 56.1 µM), hits mostly inhibitors | actives 20% (n = 140) | AID 504370, 2011
G9a inh-2: qHTS Assay for Inhibitors of Histone Lysine Methyltransferase G9a: Hit Confirmation. shares compounds with JMJD2A Tudor inh. G9a H3K9 monomethylation, AlphaScreen, 2 h. Potency, µM, hits mostly inhibitors. actives 89% (n = 370). AID 588344, 2011; note: nearly all actives have a fitted effect of over 65% in size
Each line names hits and unclear results; the compound was inactive in the other large screens (follow-up assays come after a bar, where shown). In the library only some 10% were active in any assay of this set; here they are far more common. Calls come from the whole dose curve; as a rule, active = well fitted curve in the direction sought with a large enough effect; inconclusive = small, poorly fitted or top-dose-only effect, or another doubt; inactive = no such curve, though single readings can be large; an effect the other way counts as inactive or inconclusive.

CCc1nc(-c2ccc(C)nc2OC)no1	G9a inh-1 inconclusive | G9a inh-2 1.78
O=C(COc1ccc(Cl)cc1)N1CCN(Cc2ccc([N+](=O)[O-])cc2)CC1	JMJD2A Tudor inh 11.2µM, G9a inh-1 2.51µM, HP1b chromo inh inconclusive (no result: BAZ2B inh) | G9a inh-2 35.5
O=C1NC(=O)N(c2cccc(F)c2)C(=O)/C1=C/c1ccc(N2CCOCC2)cc1	none (no result: G9a inh-1)
Cn1c(O)c(C=NC2CCN(Cc3ccccc3)CC2)c(=O)n(C)c1=O	none
CCOC(=O)c1cnc2c(ccc3ccccc32)c1Nc1ccc(C(C)=O)cc1	none
CSc1ccc(CN2CCN(C(=O)COc3cccc(C)c3)CC2)cc1	JMJD2A Tudor inh 8.91µM, G9a inh-1 10µM, BAZ2B inh 50.1µM, HP1b chromo inh 39.8µM | G9a inh-2 39.8
O=C(Nc1cc(Cl)cc(Cl)c1)N1Cc2ccccc2-n2nncc2C1	none (no result: JMJD2A Tudor inh, G9a inh-1, BAZ2B inh, HP1b chromo inh)
CN(C)c1ccccc1	none (no result: JMJD2A Tudor inh, G9a inh-1, BAZ2B inh, HP1b chromo inh)
C#CCOC(C(=O)OCCN(C)C)(c1ccccc1)c1ccccc1	none (no result: JMJD2A Tudor inh, BAZ2B inh, HP1b chromo inh)
Cc1ccc(OCC(=O)N2CCN(Cc3cccnc3)CC2)cc1	JMJD2A Tudor inh 3.98µM, G9a inh-1 2.82µM, HP1b chromo inh inconclusive (no result: BAZ2B inh) | G9a inh-2 15.8
CCN(CC)Cc1nccn1-c1ccc([N+](=O)[O-])cc1C(=O)c1ccccc1Cl	none (no result: JMJD2A Tudor inh, G9a inh-1, BAZ2B inh, HP1b chromo inh)
Cc1cc(N2CCNCC2)nc2ccccc12	G9a inh-1 inconclusive | G9a inh-2 inconclusive
Fc1cccc(CCNCc2ccccn2)c1	JMJD2A Tudor inh 3.55µM, G9a inh-1 1.58µM, BAZ2B inh 20µM | G9a inh-2 28.3
c1ccc(CNCCc2ccc3c(c2)OCO3)nc1	JMJD2A Tudor inh inconclusive, G9a inh-1 1.78µM, BAZ2B inh 44.7µM | G9a inh-2 inconclusive
CCCCNC(=O)Oc1c(Br)cc2sc(=O)oc2c1Br	G9a inh-1 8.91µM, BAZ2B inh 50.1µM (no result: JMJD2A Tudor inh, HP1b chromo inh, GLS inhibitor) | ME-1 growth inconclusive
CNC[C@H](O)c1ccc(O)c(OC)c1	none (no result: JMJD2A Tudor inh, BAZ2B inh, HP1b chromo inh, GLS inhibitor)
COc1ccc(C(c2nnnn2C2CCCC2)N2CCC3(CC2)C(=O)NCN3c2ccccc2)cc1 (centres undefined)	none (no result: JMJD2A Tudor inh, G9a inh-1, BAZ2B inh, HP1b chromo inh)

Compound activity as filed in PubChem.
